Measured values as given in PubChem BioAssay AID1159580 (chemical genetic matrix, 2015).
Among all 5,500 compounds or so, about 2,000 (36%) were called active. Not shown: some 18% with an inconclusive outcome. No stated cut-off is given here; in the data, active means normalized growth mostly below about 0.91 (no sharp cut-off); inconclusive means no clear call, values can overlap the other calls; inactive means mostly above about 0.92. This is one part of the list. Where a SMILES comes first, the peptide text is derived from it. Side-chain parts run from the residue outwards. [ ]: non-standard residue; d: D form. The star is where a group is joined. X1 = CCC(C)C(N)C1=NC(C(=O)*)CS1; Orn = NCCC[CH](N)C(=O)O

Assay: chemical genetic growth profiling, strain panel (AID 1159580);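 further: tested at 20 µM; growth read once vehicle control cultures reached saturation at 30 °C; 1 = growth at the plate median or of vehicle wells; lower values mean less growth of the strain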
Settings: growth OD

Measured: normalized growth

CCC(C)C(N)C1=NC(C(=O)NC(CC(C)C)C(=O)NC(CCC(=O)O)C(=O)NC(C(=O)NCCCCC2NC(=O)C(CC(N)=O)NC(=O)C(CC(=O)O)NC(=O)C(Cc3cnc[nH]3)NC(=O)C(Cc3ccccc3)NC(=O)C(C(C)CC)NC(=O)C(CCCN)NC2=O)C(C)CC)CS1 (stereo not drawn) (cyclo(DNK([Ile-Glu-Leu-X1])[Orn]IFH); configuration not given here)
inactive: S. cerevisiae deletion strains, locus YJR075W, strain HOC1, hits give low values 0.986 | S. cerevisiae deletion strains, locus YKL009W, strain mrt4, hits give low values 0.974 | S. cerevisiae deletion strains, locus YKL068W, hits give low values 0.995 | S. cerevisiae deletion strains, locus YKL085W, strain MDH1 (second series), hits give low values 0.966 | S. cerevisiae deletion strains, locus YKL085W, strain MDH1, hits give low values 0.966 | S. cerevisiae deletion strains, locus YKL160W, strain elf1, hits give low values 1.02 | S. cerevisiae deletion strains, locus YKL190W, strain CNB1, hits give low values 0.996 | S. cerevisiae deletion strains, locus YKR001C, strain vps1, hits give low values 1.01 | S. cerevisiae deletion strains, locus YKR026C, strain gcn3, hits give low values 1.05 | S. cerevisiae deletion strains, locus YKR091W, strain srl3, hits give low values 0.973 | S. cerevisiae deletion strains, locus YLL001W, strain dnm1, hits give low values 1.04 | S. cerevisiae deletion strains, locus YLL026W, hits give low values 1.01 | S. cerevisiae deletion strains, locus YLL041C, strain sdh2, hits give low values 1.01 | S. cerevisiae deletion strains, locus YLR027C, strain aat2, hits give low values 1.01 | S. cerevisiae deletion strains, locus YLR039C, strain RIC1, hits give low values 1.06 | S. cerevisiae deletion strains, locus YLR058C, strain SHM2, hits give low values 0.994 | S. cerevisiae deletion strains, locus YLR102C, strain apc9, hits give low values 1.01 | S. cerevisiae deletion strains, locus YLR113W, strain HOG1, hits give low values 1.05 | S. cerevisiae deletion strains, locus YLR221C, strain rsa3, hits give low values 1.01 | S. cerevisiae deletion strains, locus YLR258W, strain gsy2, hits give low values 0.993 | S. cerevisiae deletion strains, locus YLR262C, strain YPT6 (second series), hits give low values 1.01 | S. cerevisiae deletion strains, locus YLR262C, strain YPT6, hits give low values 1.02 | S. cerevisiae deletion strains, locus YLR268W, strain sec22, hits give low values 1.02 | S. cerevisiae deletion strains, locus YLR320W, strain mms22, hits give low values 0.982 | S. cerevisiae deletion strains, locus YLR330W, strain CHS5, hits give low values 1.01 | S. cerevisiae deletion strains, locus YLR342W, strain FKS1 (second series), hits give low values 1.03 | S. cerevisiae deletion strains, locus YLR342W, strain FKS1, hits give low values 1.02 | S. cerevisiae deletion strains, locus YLR357W, strain rsc2, hits give low values 1.07 | S. cerevisiae deletion strains, locus YLR370C, strain arc18, hits give low values 0.999 | S. cerevisiae deletion strains, locus YLR371W, strain rom2, hits give low values 1.02 | S. cerevisiae deletion strains, locus YLR384C, strain iki3, hits give low values 0.993 | S. cerevisiae deletion strains, locus YLR418C, strain cdc73, hits give low values 0.989 | S. cerevisiae deletion strains, locus YML016C, strain PPZ1, hits give low values 0.992 | S. cerevisiae deletion strains, locus YML032C, strain rad52, hits give low values 0.967 | S. cerevisiae deletion strains, locus YML120C, strain ndi1, hits give low values 0.994 | S. cerevisiae deletion strains, locus YML124C, strain tub3, hits give low values 0.981 | S. cerevisiae deletion strains, locus YMR058W, strain fet3, hits give low values 1.02 | S. cerevisiae deletion strains, locus YMR078C, strain ctf18, hits give low values 0.988 | S. cerevisiae deletion strains, locus YMR125W, strain sto1, hits give low values 1.02 | S. cerevisiae deletion strains, locus YMR129W, hits give low values 0.997 | S. cerevisiae deletion strains, locus YMR205C, strain PFK2, hits give low values 0.998 | S. cerevisiae deletion strains, locus YMR223W, strain ubp8, hits give low values 1 | S. cerevisiae deletion strains, locus YMR231W, strain pep5, hits give low values 0.996 | S. cerevisiae deletion strains, locus YMR263W, strain SAP30, hits give low values 1.01 | S. cerevisiae deletion strains, locus YMR307W, strain GAS1, hits give low values 0.955 | S. cerevisiae deletion strains, locus YNL067W, strain RPL9B, hits give low values 1 | S. cerevisiae deletion strains, locus YNL071W, strain lat1, hits give low values 1 | S. cerevisiae deletion strains, locus YNL128W, strain TEP1, hits give low values 0.999 | S. cerevisiae deletion strains, locus YNL153C, strain GIM3, hits give low values 0.992 | S. cerevisiae deletion strains, locus YNL183C, strain NPR1, hits give low values 0.975 | S. cerevisiae deletion strains, locus YNL209W, strain ssb2, hits give low values 0.991 | S. cerevisiae deletion strains, locus YNL233W, strain BNI4, hits give low values 1.01 | S. cerevisiae deletion strains, locus YNL248C, strain rpa49, hits give low values 0.998 | S. cerevisiae deletion strains, locus YNL250W, strain rad50, hits give low values 1.01 | S. cerevisiae deletion strains, locus YNL271C, strain bni1, hits give low values 1.01 | S. cerevisiae deletion strains, locus YNL298W, strain CLA4, hits give low values 0.966 | S. cerevisiae deletion strains, locus YNL307C, strain MCK1, hits give low values 1 | S. cerevisiae deletion strains, locus YNL322C, strain KRE1 (second series), hits give low values 0.994 | S. cerevisiae deletion strains, locus YNR049C, strain mso1, hits give low values 0.995 | S. cerevisiae deletion strains, locus YNR052C, strain pop2, hits give low values 0.992 | S. cerevisiae deletion strains, locus YOL006C, strain TOP1, hits give low values 0.996 | S. cerevisiae deletion strains, locus YOL012C, strain htz1 1.9 | S. cerevisiae deletion strains, locus YOL147C, strain pex11, hits give low values 0.994 | S. cerevisiae deletion strains, locus YOR001W, strain rrp6, hits give low values 1.01 | S. cerevisiae deletion strains, locus YOR061W, strain CKA2, hits give low values 1.01 | S. cerevisiae deletion strains, locus YOR069W, strain VPS5, hits give low values 1 | S. cerevisiae deletion strains, locus YOR070C, strain gyp1, hits give low values 1.01 | S. cerevisiae deletion strains, locus YOR080W, strain dia2, hits give low values 1 | S. cerevisiae deletion strains, locus YOR083W, strain WHI5, hits give low values 1.04 | S. cerevisiae deletion strains, locus YOR106W, strain vam3, hits give low values 1.02 | S. cerevisiae deletion strains, locus YOR136W, strain idh2, hits give low values 1.01 | S. cerevisiae deletion strains, locus YOR144C, strain elg1, hits give low values 0.999 | S. cerevisiae deletion strains, locus YOR184W, strain ser1, hits give low values 1.01 | S. cerevisiae deletion strains, locus YOR231W, strain MKK1, hits give low values 1.03 | S. cerevisiae deletion strains, locus YOR265W, strain rbl2, hits give low values 1.01 | S. cerevisiae deletion strains, locus YOR270C, strain vph1, hits give low values 1 | S. cerevisiae deletion strains, locus YOR290C, strain snf2, hits give low values 0.963 | S. cerevisiae deletion strains, locus YOR316C, strain cot1, hits give low values 1 | S. cerevisiae deletion strains, locus YPL051W, strain arl3, hits give low values 1.04 | S. cerevisiae deletion strains, locus YPL078C, strain atp4, hits give low values 1.02 | S. cerevisiae deletion strains, locus YPL106C, strain sse1, hits give low values 0.976 | S. cerevisiae deletion strains, locus YPL240C, strain hsp82, hits give low values 1 | S. cerevisiae deletion strains, locus YPL256C, strain CLN2, hits give low values 1.02 | S. cerevisiae deletion strains, locus YPR119W, strain clb2, hits give low values 0.993 | S. cerevisiae deletion strains, locus YPR141C, strain kar3, hits give low values 0.994 | S. cerevisiae deletion strains, locus YPR163C, strain tif3, hits give low values 0.995 | S. cerevisiae deletion strains, locus YPR167C, strain met16, hits give low values 0.993 | S. cerevisiae deletion strains, strain wtn01, hits give low values 1.03 | S. cerevisiae strains, strain wild type, hits give low values 0.992
